In PubChem BioAssay (NCI):
The panel holds about 83,000 compounds, 20% with a hit somewhere; the sample as a whole holds those more often.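 Percent growth is the endpoint: 0 to 100 indicates growth inhibition (40 means 60% inhibition), 0 means no net growth, and negative values indicate cell death.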 Active and inactive are the calls of the source. Rule for the calls: active = growth percent below 10; inactive = the rest.

Assays:
Assay in all cases: NCI-60 one-dose screen, 48 h (100 = growth as untreated, 0 = no growth, -100 = all killed)
Conditions in all cases: 10 µM
[1] = system: SK-MEL-2 melanoma
[2] = system: EKVX NSCLC
[3] = system: SN12C renal
[4] = system: TK-10 renal
[5] = system: ACHN renal
[6] = system: CAKI-1 renal
[7] = system: CCRF-CEM leukemia
[8] = system: MOLT-4 leukemia
[9] = system: A498 renal
[10] = system: UO-31 renal

Measured: growth

O=[N+]([O-])c1ccc(NCSc2ccc(Cl)cc2)cc1
inactive: [1] 98.5% | [2] 97.3% | [3] 86% | [4] 105% | [5] 92.8% | [6] 96.2% | [7] 50.4% | [8] 61.7%

CCOC(=O)c1sc2ncnc(Nc3ccc4c(cnn4C(=O)Nc4ccccc4)c3)c2c1C
inactive: [1] 85% | [2] 84.3% | [3] 61.3% | [4] 78.6% | [5] 87.6% | [6] 83.9% | [8] 91%

CN(C)c1nc(N)c2nccnc2n1
inactive: [1] 97.9% | [2] 98.3% | [3] 99.6% | [4] 104% | [5] 105% | [6] 84.7% | [9] 93% | [7] 114% | [8] 98.1%

Oc1ccc(-c2[nH]c3ccccc3c2-c2nc3ccccc3o2)cc1
inactive: [1] 66.9% | [2] 83% | [3] 84.2% | [4] 84.8% | [5] 51.6% | [6] 64% | [9] 81.4% | [8] 58.9%

OC(CCN1CCCC1)(c1ccccc1)C1CCCCC1 (stereo not given)
inactive: [1] 111% | [2] 97.5% | [3] 95.9% | [4] 108% | [5] 94.7% | [6] 95.7% | [9] 116% | [7] 98.2% | [8] 109%

CCCCN1C(=O)CC(SC2CC(=O)N(CCCC)C2=O)C1=O (stereo not given)
inactive: [1] 99.7% | [2] 98.5% | [3] 102% | [4] 103% | [5] 99% | [6] 88.6% | [9] 99.6% | [7] 97.1% | [8] 103%

CC(=O)OC1CC2C(C)(C)CCC[C@]2(C)C2=C1C(O)=C(C(C)C)C(=O)C2=O (stereo not given in full)
inactive: [4] 22.5% | [7] 26.8% | [8] 17.4%
active: [1] -2.83% | [2] -15.7% | [3] 3.28% | [5] -95.3% | [6] -5.22%

CCOc1ccccc1/C=N\N=C(\N)N/N=C/c1ccccc1OCC
inactive: [1] 14.9% | [2] 64.8% | [3] 45.2% | [4] 67.8% | [5] 44.8% | [6] 37.2% | [7] 16.9% | [8] 26.5%

c1ccc2c(c1)Cc1ccccc1N2CCN1CCCCC1
inactive: [1] 97% | [2] 101% | [10] 83.8% | [4] 104% | [5] 89.6% | [6] 90.7% | [9] 107% | [7] 98.7% | [8] 83.3%

CC1CCCC(C(=O)O)C1C(=O)O (stereo not given)
inactive: [1] 93.4% | [2] 95.4% | [4] 93.8% | [5] 105% | [6] 97.2% | [9] 95.8% | [7] 99.3% | [8] 77.6%

CCOc1ccccc1/C=N/N1CCCCCC1
inactive: [1] 113% | [2] 96.7% | [4] 104% | [5] 104% | [6] 85.7% | [7] 100% | [8] 97.7%

Cc1c(Cl)cccc1NC(=O)CN1CCOCC1
inactive: [1] 93.5% | [2] 102% | [3] 99.9% | [4] 84.4% | [5] 109% | [9] 101% | [7] 97.2% | [8] 82.3%

COc1ccc(N=Nc2cc(OC)c(OC)c(OC)c2)cc1
inactive: [1] 74.1% | [2] 77.3% | [10] 58.6% | [4] 84.7% | [5] 80.2% | [6] 70.2% | [9] 73.5% | [7] 65.6% | [8] 78%

COc1ccc2c(c1)C(CC(=O)NN)CCC2 (stereo not given)
inactive: [1] 108% | [2] 109% | [3] 104% | [5] 99.6% | [6] 91.2% | [9] 93.2% | [7] 100% | [8] 86.8%

CCN(CC)CCOC(=O)c1cc(OCc2ccccc2)c(OCc2ccccc2)c(OCc2ccccc2)c1
inactive: [1] 78.5% | [2] 47.7% | [10] 50.7% | [4] 78.3% | [5] 71.9% | [9] 68.8% | [7] 37%
active: [8] 8.5%

Cn1cnc([N+](=O)[O-])c1/C=C1\Oc2ccc(Br)cc2C1=O
inactive: [1] 83.1% | [3] 98.6% | [10] 67.6% | [4] 99.7% | [5] 68.8% | [6] 87.3% | [9] 100% | [8] 60.2%
active: [7] 2.63%

Cc1ccc(N=Nc2ccccc2)cc1
inactive: [1] 97.6% | [2] 94.8% | [10] 94.8% | [4] 95.1% | [5] 107% | [9] 104% | [7] 99% | [8] 95.5%

O=C(CCCCNC(=O)c1nc(-c2ccccc2)n(-c2ccccc2)n1)NO
inactive: [1] 67.6% | [2] 80.7% | [3] 77.9% | [4] 56% | [5] 102% | [8] 58.1%

O=C1/C(=C/c2ccc3c(c2)OCO3)SC(=S)N1C1c2ccccc2Oc2ccccc21
inactive: [1] 115% | [2] 96.8% | [10] 74.2% | [4] 101% | [5] 91.2% | [6] 92.8% | [9] 101% | [7] 86.7% | [8] 96.5%

Cc1cc(SC#N)cc(C(C)(C)C)c1O
inactive: [1] 82.2% | [2] 102% | [10] 93.6% | [4] 108% | [5] 101% | [6] 96.4% | [9] 86.1% | [7] 86.4% | [8] 66.9%

COC1OC(COS(=O)OC)C(O)C(O)C1OS(=O)OC (stereo not given)
inactive: [1] 112% | [2] 103% | [3] 106% | [4] 88.6% | [5] 106% | [9] 116% | [7] 101% | [8] 92.1%

CC(C)(C)c1nn(-c2ccccc2)c2c1CC1(CN2Cc2ccc(Cl)cc2)C(=O)c2ccccc2C1=O
inactive: [1] 92.4% | [3] 86.1% | [10] 99.6% | [4] 99.3% | [5] 98.9% | [9] 76.5% | [7] 66.2%

COc1ccc(-c2nn(-c3cccc(Cl)c3)cc2/C=C2\NC(=S)N(c3ccc(Cl)cc3)C2=O)cc1
inactive: [3] 20.4% | [10] 53.6% | [4] 27.7% | [5] 51.1% | [7] 21.9%
active: [1] -26.3%

CC(=O)Nc1cc2c(cc1Cl)Cc1cc(Cl)ccc1-2
inactive: [1] 103% | [2] 12% | [10] 65.4% | [4] 86.4% | [5] 88.2% | [6] 75.6% | [8] 103%

COc1ccc(/C=c2\sc3n(c2=O)C(c2cc(OC)c(OC)c(OC)c2)C=C(c2ccc(OC)c(OC)c2)N=3)cc1OC (stereo not given)
inactive: [1] 106% | [2] 101% | [3] 93.9% | [4] 105% | [6] 105% | [9] 94.5% | [7] 64.4% | [8] 79.5%

O=C1CC(SC(=S)C2CCCC2=O)C(=O)N1 (stereo not given)
inactive: [1] 96.9% | [3] 99.3% | [10] 92.3% | [4] 108% | [5] 103% | [9] 100% | [7] 101% | [8] 96.5%

COc1ccc2c(c1)C(=O)/C(=C/c1ccc([N+](=O)[O-])o1)O2
active: [1] -68.7% | [3] -30.4% | [10] -91.9% | [4] -93.1% | [5] -80.9% | [6] -69.8% | [9] -50.5% | [7] 3.49% | [8] -37.2%

O=C(CI)OCC(COC(=O)CI)OC(=O)CI
active: [10] -89.8% | [6] -17.6%
inactive: [1] 83.1% | [3] 76.8% | [4] 78.9% | [5] 11.2% | [9] 108% | [8] 44.4%

Cc1ccc(-c2c3c(N)nc(-c4cccnc4)nc3nc3c2c(C)nn3-c2ccccc2)cc1
inactive: [1] 61.6% | [3] 82.8% | [10] 65.8% | [4] 94.6% | [5] 40% | [6] 83.6% | [9] 74.8% | [8] 93.6%

COc1nc2c(c(=O)n1C)CN(c1ccccc1)C(=O)C(C)N2 (stereo not given)
inactive: [1] 90.8% | [2] 96.4% | [3] 92% | [5] 93.9% | [6] 100% | [9] 115% | [7] 97.2% | [8] 93.7%

O=C1/C(=C/c2ccc([N+](=O)[O-])s2)Oc2cc(Cl)ccc21
inactive: [6] 52.8% | [9] 102%
active: [1] -49.9% | [3] -2.52% | [10] -92% | [4] -26.8% | [5] -70.5% | [7] -9.78% | [8] 2.92%
